The record followed here is PubChem BioAssay (Tox21).

Unmarked numbers belong to inactive results. Inconclusive results are not listed. Calls of active or inactive are those of the source. Unless noted, calls follow the shape of the dose curve; as a rule, active = well fitted curve in the direction sought with a large enough effect in the repeat runs; inconclusive = weak or mixed curves; inactive = no such curve, though single readings can be large; an effect the other way counts as inactive or inconclusive.

Experiment [1] is described as follows: Caspase-3/7 induction in CHO-K1 cells by small molecules, qHTS cell viability counter screen (AID 1346979). Also: nearly all actives have a fitted effect of over 35% in size. Also: potency is read from the fitted curve at half-maximal effect. The gist of the method: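 Seeding: 1,500 CHO-K1 cells/well. Rest: 5hr, 37C. Treatment: compounds in DMSO, 16hr. Read: CellTiter-Fluor, 1hr, fluorescence.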
Experiment [2] in a line: Caspase-3/7 induction in CHO-K1 cells by small molecules, qHTS assay (AID 1346980). Also: nearly all actives have a fitted effect of over 15% in size. Put shortly:
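Luminescent Caspase-Glo 3/7 read (30min, room temperature) quantified apoptosis induction. Cells were wild-type CHO-K1, treated with compound for 17hr at 37 C and 5% CO2.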
On the technique in general: qHTS replaces the single test concentration by a dilution series.

Experiment [3] can be described thus: Caspase-3/7 induction in HepG2 cells by small molecules, qHTS cell viability counter screen (AID 1346981). Also: nearly all actives have a fitted effect of over 30% in size. Also: potency is read from the fitted curve at half-maximal effect. Put shortly:
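Treatment of HepG2 cells with DMSO-delivered compounds ran 16 hr at 37 C following a 5-hr pre-incubation of 2,000 cells/well. CellTiter-Fluor fluorescence, read after 1 hr, served as the viability measure in a qHTS format.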

The target in experiment [4] is Nuclear receptor subfamily 1 group I member 2 (Homo sapiens) (UniProt O75469). As to the kind of experiment: Human pregnane X receptor (PXR) small molecule agonists, qHTS assay (AID 1346982). Also: nearly all actives have a fitted effect of over 35% in size. Also: potency is read from the fitted curve at half-maximal effect. Put shortly: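 Stable HepG2 line reporting PXR-mediated CYP3A4 expression via luciferase. Treatment: 24 hr with compounds in DMSO at 37 C. Detection: ONE-Glo luminescence.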
Sequence of Nuclear receptor subfamily 1 group I member 2 (Homo sapiens) (O75469 whole entry, looked up): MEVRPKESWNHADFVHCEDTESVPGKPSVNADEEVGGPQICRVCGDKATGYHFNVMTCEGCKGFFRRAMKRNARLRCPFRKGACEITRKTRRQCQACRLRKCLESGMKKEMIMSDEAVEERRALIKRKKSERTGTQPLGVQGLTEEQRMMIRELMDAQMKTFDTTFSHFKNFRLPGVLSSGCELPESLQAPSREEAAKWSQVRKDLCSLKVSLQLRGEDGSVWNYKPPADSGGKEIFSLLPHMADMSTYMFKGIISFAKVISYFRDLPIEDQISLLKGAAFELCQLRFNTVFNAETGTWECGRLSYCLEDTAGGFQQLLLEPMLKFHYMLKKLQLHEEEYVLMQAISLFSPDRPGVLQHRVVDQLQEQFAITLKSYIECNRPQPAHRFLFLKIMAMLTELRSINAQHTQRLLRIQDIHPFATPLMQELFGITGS
Experiment [5] has as its target Acetylcholinesterase (Homo sapiens) (UniProt P22303). The experiment in a line: Acetylcholinesterase (AChE) small molecule antagonists: colormetric cell-based qHTS assay (AID 1347395; calls by dose curve; also: nearly all actives have a fitted effect of over 30% in size). Put shortly: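 Quantitative HTS in attached SH-SY5Y cells: 30 min compound exposure, then 90 min with acetylthiocholine and DTNB at 37 C; colour from thiocholine reports AChE activity.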

For experiment [6] the target is unchanged. The experiment in a line: Acetylcholinesterase (AChE) small molecule antagonists: enzyme-based qHTS assay (AID 1347397; calls by dose curve; also: nearly all actives have a fitted effect of over 55% in size). Conditions: Potency: AChE enzyme activity inhibition. The gist of the method:
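First, recombinant human AChE (50 mU/mL as dispensed) received test compound or DMSO. Second, plates stood 30 min at room temperature. Third, DTNB and acetylthiocholine were added, followed by 10 min at room temperature and colorimetric detection.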

For experiment [7] the target is unchanged. The experiment in a line: Acetylcholinesterase (AChE) small molecule antagonists: fluorescence cell-based qHTS assay (AID 1347398; calls by dose curve; also: nearly all actives have a fitted effect of over 50% in size). Conditions: Potency: AChE activity. Put shortly: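 Homogeneous quantitative HTS format. SH-SY5Y cells seeded at 2,000 per well settle overnight at 37 C. Compound pretreatment runs 30 min (37 C, 5% CO2); substrate/probe mix then reacts 40 min at RT before reading 490/520 nm.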

For experiment [8] the target is unchanged. The experiment in a line: Acetylcholinesterase (AChE) small molecule antagonists: enzyme-based qHTS assay with human liver microsomes (AID 1347399; calls by dose curve; also: nearly all actives have a fitted effect of over 60% in size). Conditions: Potency: qHTS inhibition. The gist of the method:
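Recombinant human AChE (50 mU/mL in the enzyme mix) and human liver microsomes (0.25 mg/mL final) were preincubated with compound and NADPH (0.25 mg/mL final) for 30 min at 37 C. Acetylthiocholine/DTNB was then added; thiocholine was read colorimetrically after 10 min at room temperature.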

The target in experiment [9] is Cytochrome P450 2D6 (Homo sapiens) (UniProt P10635). The experiment in a line: Cytochrome P450 Family 2 Subfamily D Member 6 (CYP2D6) small molecule antagonists: luciferase reporter qHTS assay (AID 1671196). Also: nearly all actives have a fitted effect of over 50% in size. Also: potency is read from the fitted curve at half-maximal effect. Put shortly: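 Chemicals tested for interference with CYP2D6 activity; proluciferin substrate, NADPH regeneration, 1 h at room temperature, luminescent detection.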
Sequence of Cytochrome P450 2D6 (Homo sapiens) (P10635 whole entry, looked up): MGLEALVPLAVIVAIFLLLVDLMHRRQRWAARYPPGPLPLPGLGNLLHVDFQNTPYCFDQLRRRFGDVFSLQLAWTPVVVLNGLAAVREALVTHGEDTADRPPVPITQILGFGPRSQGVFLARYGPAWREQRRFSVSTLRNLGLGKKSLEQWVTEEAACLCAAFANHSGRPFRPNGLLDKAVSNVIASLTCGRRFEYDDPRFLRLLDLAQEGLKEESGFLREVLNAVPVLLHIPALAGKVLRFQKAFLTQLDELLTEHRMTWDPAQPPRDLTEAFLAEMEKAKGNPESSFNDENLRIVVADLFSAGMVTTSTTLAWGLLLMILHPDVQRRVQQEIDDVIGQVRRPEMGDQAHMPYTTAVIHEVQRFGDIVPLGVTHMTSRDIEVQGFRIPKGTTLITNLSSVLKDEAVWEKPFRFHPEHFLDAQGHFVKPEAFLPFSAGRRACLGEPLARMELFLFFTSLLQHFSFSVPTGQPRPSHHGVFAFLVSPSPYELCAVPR
(Reporter assays use an easily measured gene product as a stand-in for the process of interest.)

For experiment [10], the target named is Cytochrome P450 2C19 (Homo sapiens) (UniProt P33261). As to the kind of experiment: Cytochrome P450 Family 2 Subfamily C Member 19 (CYP2C19) small molecule antagonists: luciferase reporter qHTS assay (AID 1671197). Also: nearly all actives have a fitted effect of over 65% in size. Also: potency is read from the fitted curve at half-maximal effect. The gist of the method: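 CYP2C19 P450-Glo, 1536-well qHTS. Cpd + enzyme/proluciferin substrate 10 min RT; + NADPH regen, 37C 1 h; stop with luciferin detection reagent, 20 min RT, luminescence (RLU). Pos ctrl ketoconazole.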
Sequence of Cytochrome P450 2C19 (Homo sapiens) (P33261 whole entry, looked up): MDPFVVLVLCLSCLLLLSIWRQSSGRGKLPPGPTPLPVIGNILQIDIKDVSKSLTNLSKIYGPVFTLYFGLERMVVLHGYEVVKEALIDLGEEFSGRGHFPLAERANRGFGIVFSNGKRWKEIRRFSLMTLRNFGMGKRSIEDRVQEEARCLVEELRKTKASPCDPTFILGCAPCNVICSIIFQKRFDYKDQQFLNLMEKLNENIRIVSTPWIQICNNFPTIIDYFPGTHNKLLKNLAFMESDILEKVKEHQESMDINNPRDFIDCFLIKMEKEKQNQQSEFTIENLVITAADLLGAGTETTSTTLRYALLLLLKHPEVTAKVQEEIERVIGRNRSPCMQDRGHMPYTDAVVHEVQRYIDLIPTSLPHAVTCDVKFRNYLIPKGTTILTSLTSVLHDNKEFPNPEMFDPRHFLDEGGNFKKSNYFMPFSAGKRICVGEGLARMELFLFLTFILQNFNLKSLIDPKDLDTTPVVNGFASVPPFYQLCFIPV

For experiment [11], the target named is Cytochrome P450 2C9 (Homo sapiens) (UniProt P11712). The experiment in a line: Cytochrome P450 Family 2 Subfamily C Member 9 (CYP2C9) small molecule antagonists: luciferase reporter qHTS assay (AID 1671198). Also: nearly all actives have a fitted effect of over 50% in size. Also: potency is read from the fitted curve at half-maximal effect. The gist of the method:
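Enzyme-substrate mix preincubated with compound 10 min at room temperature; reaction started with NADPH regeneration solution, 1 h 37C. Luminescent luciferin product read after 20 min detection reagent.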

The target in experiment [12] is Cytochrome P450 1A2 (Homo sapiens) (UniProt P05177). As to the kind of experiment: Cytochrome P450 Family 1 Subfamily A Member 2 (CYP1A2) small molecule antagonists: luciferase reporter qHTS assay (AID 1671199). Also: nearly all actives have a fitted effect of over 50% in size. Also: potency is read from the fitted curve at half-maximal effect. Put shortly:
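Read-out is luminescence from luciferin detection reagent (20 min) proportional to CYP1A2 activity; compounds in DMSO preincubated 10 min with enzyme and proluciferin substrate, then NADPH regeneration solution, 1 h, room temperature.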

The target in experiment [13] is Voltage-gated inwardly rectifying potassium channel KCNH2 (Homo sapiens) (UniProt Q12809). As to the kind of experiment: Human Ether-a-go-go-Related Gene (hERG) channel small molecule antagonists: fluorescence cell-based qHTS assay (AID 1671200). The gist of the method:
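First, 1000 cells per well are seeded and cultured overnight at 37 C. Next, FluxOR II dye is loaded for 1 h at room temperature, protected from light. After 10 more minutes, stimulus is added and fluorescence is read.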
A general note: Block of hERG is tested as a sign of cardiac risk.

Experiment [14] deals with Cytochrome P450 3A4 (Homo sapiens) (UniProt P08684). As to the kind of experiment: Cytochrome P450 Family 3 Subfamily A Member 4 (CYP3A4) small molecule antagonists: luciferase reporter qHTS assay (AID 1671201). Also: nearly all actives have a fitted effect of over 50% in size. Also: potency is read from the fitted curve at half-maximal effect. Put shortly:
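Enzyme and proluciferin substrate are mixed with test chemicals for 10 min, then NADPH regeneration system drives turnover for 1 h at room temperature. A detection reagent halts the reaction; luminescence after 20 min gives relative activity.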

Sequence of Cytochrome P450 3A4 (Homo sapiens) (P08684 whole entry, looked up): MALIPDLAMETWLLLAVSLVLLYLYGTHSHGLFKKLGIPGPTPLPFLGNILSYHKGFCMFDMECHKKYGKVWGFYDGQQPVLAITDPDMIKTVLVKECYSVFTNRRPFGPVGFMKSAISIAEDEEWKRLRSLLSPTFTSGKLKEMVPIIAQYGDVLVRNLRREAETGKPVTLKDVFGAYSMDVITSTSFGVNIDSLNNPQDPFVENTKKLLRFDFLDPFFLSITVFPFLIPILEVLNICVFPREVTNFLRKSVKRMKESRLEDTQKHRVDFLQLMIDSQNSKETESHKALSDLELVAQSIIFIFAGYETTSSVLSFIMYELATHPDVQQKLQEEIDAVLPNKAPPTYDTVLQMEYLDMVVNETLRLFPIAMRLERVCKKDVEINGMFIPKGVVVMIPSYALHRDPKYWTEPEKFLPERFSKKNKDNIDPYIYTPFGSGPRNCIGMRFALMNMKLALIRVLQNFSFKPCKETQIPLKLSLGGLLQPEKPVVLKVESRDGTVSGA
Sequence of Voltage-gated inwardly rectifying potassium channel KCNH2 (Homo sapiens) (Q12809 whole entry, looked up): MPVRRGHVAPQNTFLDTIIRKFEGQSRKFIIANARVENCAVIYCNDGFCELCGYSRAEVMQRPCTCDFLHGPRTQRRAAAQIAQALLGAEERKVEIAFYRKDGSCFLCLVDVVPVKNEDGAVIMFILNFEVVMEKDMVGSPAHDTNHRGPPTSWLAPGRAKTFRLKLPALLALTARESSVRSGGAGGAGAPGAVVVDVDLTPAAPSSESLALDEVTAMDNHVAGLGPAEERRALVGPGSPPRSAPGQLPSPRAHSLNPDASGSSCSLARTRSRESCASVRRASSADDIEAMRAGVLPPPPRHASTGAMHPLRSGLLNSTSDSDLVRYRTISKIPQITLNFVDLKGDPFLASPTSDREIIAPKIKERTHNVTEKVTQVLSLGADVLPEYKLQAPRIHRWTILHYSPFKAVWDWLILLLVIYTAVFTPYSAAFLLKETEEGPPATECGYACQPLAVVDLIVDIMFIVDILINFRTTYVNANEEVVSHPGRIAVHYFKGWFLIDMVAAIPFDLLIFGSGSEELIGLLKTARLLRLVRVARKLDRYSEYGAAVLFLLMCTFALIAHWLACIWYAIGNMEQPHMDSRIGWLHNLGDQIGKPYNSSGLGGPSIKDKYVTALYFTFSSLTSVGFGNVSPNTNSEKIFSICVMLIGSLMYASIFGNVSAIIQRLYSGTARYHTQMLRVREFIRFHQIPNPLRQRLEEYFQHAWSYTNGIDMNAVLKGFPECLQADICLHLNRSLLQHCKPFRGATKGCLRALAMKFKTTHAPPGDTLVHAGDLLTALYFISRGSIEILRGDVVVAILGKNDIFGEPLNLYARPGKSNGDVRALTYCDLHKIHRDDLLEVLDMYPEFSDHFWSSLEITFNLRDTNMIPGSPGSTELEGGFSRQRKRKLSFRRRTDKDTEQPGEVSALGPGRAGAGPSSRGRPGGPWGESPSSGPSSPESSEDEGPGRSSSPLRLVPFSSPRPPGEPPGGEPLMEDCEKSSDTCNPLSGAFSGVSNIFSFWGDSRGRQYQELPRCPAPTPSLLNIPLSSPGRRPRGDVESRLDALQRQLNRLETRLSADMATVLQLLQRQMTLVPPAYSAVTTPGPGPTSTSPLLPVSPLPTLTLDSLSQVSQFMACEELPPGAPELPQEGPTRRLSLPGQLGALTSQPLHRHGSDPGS
Sequence of Cytochrome P450 1A2 (Homo sapiens) (P05177 whole entry, looked up): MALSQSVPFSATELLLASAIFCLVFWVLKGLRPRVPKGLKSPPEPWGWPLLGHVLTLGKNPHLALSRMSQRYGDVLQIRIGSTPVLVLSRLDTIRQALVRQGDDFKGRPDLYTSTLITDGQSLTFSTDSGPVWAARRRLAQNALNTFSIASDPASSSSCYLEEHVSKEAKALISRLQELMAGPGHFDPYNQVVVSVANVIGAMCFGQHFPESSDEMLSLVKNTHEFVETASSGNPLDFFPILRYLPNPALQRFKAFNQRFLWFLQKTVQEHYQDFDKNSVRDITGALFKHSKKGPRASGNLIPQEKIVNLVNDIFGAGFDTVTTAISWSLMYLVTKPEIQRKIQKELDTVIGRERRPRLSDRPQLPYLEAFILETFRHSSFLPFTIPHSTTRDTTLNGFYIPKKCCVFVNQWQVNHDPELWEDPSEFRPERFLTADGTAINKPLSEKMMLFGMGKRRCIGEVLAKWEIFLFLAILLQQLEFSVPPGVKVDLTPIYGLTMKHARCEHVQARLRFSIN
Sequence of Cytochrome P450 2C9 (Homo sapiens) (P11712 whole entry, looked up): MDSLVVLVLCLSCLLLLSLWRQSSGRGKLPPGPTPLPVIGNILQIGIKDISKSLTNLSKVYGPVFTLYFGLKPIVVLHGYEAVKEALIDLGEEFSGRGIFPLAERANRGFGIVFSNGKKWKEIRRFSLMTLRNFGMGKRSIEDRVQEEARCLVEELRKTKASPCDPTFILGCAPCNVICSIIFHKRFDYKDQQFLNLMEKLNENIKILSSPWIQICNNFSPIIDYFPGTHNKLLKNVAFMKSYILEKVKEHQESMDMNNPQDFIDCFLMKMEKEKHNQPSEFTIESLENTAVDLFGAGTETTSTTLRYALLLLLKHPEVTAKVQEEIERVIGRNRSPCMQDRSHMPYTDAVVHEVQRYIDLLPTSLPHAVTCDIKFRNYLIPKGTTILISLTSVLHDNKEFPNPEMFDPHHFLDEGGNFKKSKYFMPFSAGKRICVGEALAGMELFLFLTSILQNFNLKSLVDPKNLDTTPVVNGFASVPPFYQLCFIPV
Sequence of Acetylcholinesterase (Homo sapiens) (P22303 whole entry, looked up): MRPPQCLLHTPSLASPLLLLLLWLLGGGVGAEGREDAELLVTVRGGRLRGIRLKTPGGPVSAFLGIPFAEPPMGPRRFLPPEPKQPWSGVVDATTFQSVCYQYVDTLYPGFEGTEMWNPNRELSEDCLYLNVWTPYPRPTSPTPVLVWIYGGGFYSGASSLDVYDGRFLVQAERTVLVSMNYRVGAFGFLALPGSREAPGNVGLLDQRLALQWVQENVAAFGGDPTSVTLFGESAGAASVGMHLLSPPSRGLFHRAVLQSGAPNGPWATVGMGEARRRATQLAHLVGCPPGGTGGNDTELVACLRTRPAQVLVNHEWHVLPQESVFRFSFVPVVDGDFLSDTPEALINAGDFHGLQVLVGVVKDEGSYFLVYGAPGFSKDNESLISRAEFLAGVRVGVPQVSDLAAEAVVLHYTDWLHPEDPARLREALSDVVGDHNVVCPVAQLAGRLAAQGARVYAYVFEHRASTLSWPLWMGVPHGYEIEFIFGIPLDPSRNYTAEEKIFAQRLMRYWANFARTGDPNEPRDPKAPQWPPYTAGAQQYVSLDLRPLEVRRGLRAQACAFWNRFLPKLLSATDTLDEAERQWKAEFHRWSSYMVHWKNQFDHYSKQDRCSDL

As for `Cc1cccc(OP(=O)(Oc2cccc(C)c2)Oc2cccc(C)c2)c1`, the Potency result in experiment [1], in [2], in [3], in experiment [5], in experiment [6] and in [7] was “inactive” each time. In addition, the Potency entry in experiment [8], in experiment [9] and in experiment [13] was “inactive” throughout. For the same compound, the Potency in experiment [4] was 30.6 µM (active); in [10] it was 20 µM (active); in experiment [11] it was 35.6 µM (active); in experiment [12], 28.3 µM (active).
For `CCCN(CC)CC1COC2(CCC(C(C)(C)C)CC2)O1` (stereo unspecified), the Potency result in [1], in experiment [2], in experiment [3], in experiment [4], in experiment [5] and in [6] was “inactive” throughout. The Potency result in experiment [7] and in experiment [8] was “inactive” in each case. The figures for the Potency in experiment [9] and in experiment [10] were 12.6 µM (active) and 11.2 µM (active), respectively.
In the case of `O=[N+]([O-])O.O=[N+]([O-])O.[Cd]`, the Potency in [1] is 1.72 µM (active). Also, the Potency entry in experiment [2] is “inactive”.
Take `ClC(Cl)=C(Cl)Cl`: the Potency result in [1], in [2], in [3], in [4], in experiment [5] and in experiment [6] was “inactive” each time. Also, the Potency result in experiment [7], in [8], in experiment [9], in experiment [10], in experiment [11] and in [13] was “inactive” throughout. Further, the Potency result in experiment [14] was “inactive”.
Regarding `CC(=O)c1ccc(-c2ccccc2)cc1`, the Potency result in experiment [1], in [2], in experiment [3], in [5], in [6] and in experiment [7] was “inactive” each time. Moreover, the Potency entry in [8], in [9], in [13] and in experiment [14] was “inactive” in each case. Besides, the Potency was 48.6 µM (active) in experiment [4], 31.7 µM (active) in [10], 15.9 µM (active) in experiment [11] and 5.03 µM (active) in experiment [12].
On to `NC(=O)c1ccc(N)nc1`, for which, in [1], the Potency is 2.73 µM (active). Further, the Potency result in [2], in [3], in [4], in [5], in experiment [6] and in [7] was “inactive” throughout. The Potency result in [8], in experiment [9], in [10], in experiment [11], in experiment [12] and in experiment [14] was “inactive” each time.
Take `CN(CCCC(=O)c1cccnc1)N=O`: the Potency entry in [1], in [2], in experiment [3], in [4], in experiment [5] and in experiment [6] was “inactive” each time. Further, the Potency entry in experiment [7], in experiment [8], in experiment [9], in experiment [10], in experiment [11] and in experiment [13] was “inactive” throughout. Also, in experiment [14], the Potency was 17.8 µM (active).
As for `S=C=Nc1cccc2ccccc12`, the Potency in [1] was 60.5 µM (active); in experiment [3], 60.5 µM (active); in experiment [4], 10.8 µM (active); in [9] it was 14 µM (active); in [10], 2.8 µM (active); in [11] it was 4.98 µM (active). For the same compound, the Potency in experiment [12] is 8.85 µM (active); in experiment [14] it was 3.14 µM (active). The Potency entry in experiment [2], in [5], in experiment [6], in experiment [7], in [8] and in [13] was “inactive” each time.
Consider `CN(C)C1CSSSC1`, for which the Potency entry in experiment [1], in experiment [2], in experiment [3], in experiment [5], in [6] and in experiment [7] was “inactive” each time. The Potency result in experiment [8], in experiment [13] and in [14] was “inactive” each time. Also, the Potency is 61.1 µM (active) in experiment [4]; 39.9 µM (active) in experiment [9]; 35.6 µM (active) in experiment [10]; 28.3 µM (active) in experiment [11]; 63.3 µM (active) in experiment [12].
